# From PubChem
# Pf growth 48h: Primary qHTS for delayed death inhibitors of the malarial parasite plastid, 48 hour incubation; AID 504832, 2011; 5.9% of 310,000 active; Potency, µM (top dose mostly 28.7 µM), inactives show top-dose activity change, negative = inhibition, hits mostly inhibitors; P. falciparum luciferase growth in erythrocytes, 48 h; active means well fitted inhibition curve with a large enough effect; inconclusive means small, poorly fitted or top-dose-only effect, or another doubt; inactive means no such curve, though single readings can be large or run the other way; further: potency means the concentration at half of the fitted maximal effect; on the % scale 0 is the no-effect control and ±100 the full control effect
#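 Parasite viability was followed by luminescence of a genomically integrated firefly luciferase. Cultures held 0.1% parasitemia at 2% hematocrit (final), incubated under 5% CO2 at 37 C.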
# NS1 function inh: qHTS Assay for Inhibitors of Influenza NS1 Protein Function. Potency, µM (series often up to 46.1 µM), for the others: top-dose activity, positive = more growth. 0.4% of 270,000 active. AID 2326, 2010; further: potency means the concentration at half of the fitted maximal effect; actives are rising curves; nearly all actives have a fitted effect of over 50% in size
#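 Compounds were scored for reversing the slow growth caused by influenza A NS1 in S. cerevisiae, measured by optical density at 600 nm. Assay medium contained 2% galactose at pH 6.0; NS1-free yeast of the same strain were the positive control.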
# CHX counter: Cycloheximide Counterscreen for Small Molecule Inhibitors of Shiga Toxin. cell reporter, cycloheximide protein synthesis inhibition counterscreen. max response, %. 12% of 300,000 active; in the data active means max response mostly above about 13%, no sharp cut-off; inactive means mostly below about 14%; further: read at 38.3 µM for the half of the compounds with a filed dose; 0% is about no effect
# Shiga toxin inh: A qHTS for Small Molecule Inhibitors of Shiga Toxin. inhibition, % at 38.7 µM. Vero cells, Shiga toxin protein synthesis inhibition reporter. 9.2% of 290,000 active; in the data active means inhibition mostly above about 28%, no sharp cut-off; inactive means mostly below about 43%; further: 0% is about no effect
# SARS PLP yeast: qHTS of Yeast-based Assay for SARS-CoV PLP. S. cerevisiae expressing SARS-CoV PLpro, growth rescue. AID 485353, 2010. 0.19% of 330,000 active. Potency, µM (series often up to 32.9 µM), without a hit: at the highest dose activity, positive = growth rescue, most hits filed as activators; further: potency means the concentration at half of the fitted maximal effect; 0% is about no effect; nearly all actives have a fitted effect of over 55% in size
# Pf growth 96h: Primary qHTS for delayed death inhibitors of the malarial parasite plastid, 96 hour incubation; P. falciparum luciferase reporter growth, 96 h; Potency, µM (highest dose often 28.7 µM), without a hit: top-dose activity change, negative = inhibition, actives largely listed as inhibitors; 6.9% of 320,000 active; AID 504834, 2011; active means well fitted inhibition curve with a large enough effect; inconclusive means small, poorly fitted or top-dose-only effect, or another doubt; inactive means no such curve, though single readings can be large or run the other way; further: potency means the concentration at half of the fitted maximal effect; on the % scale 0 is the no-effect control and ±100 the full control effect
#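 Infected RBCs, 2% Hct / 0.05% parasitemia final; luciferase-reporter P. falciparum; cpd 96 h, 37 C, 5% CO2; luciferase detection reagent; luminescence.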
# Numbers without * were called inactive; u = inconclusive; x = not tested or not shown; [ ] = remark or other dose. Shown are actives, neighbours in structure and some others; about 21% of the full set was active somewhere. Unless noted, the call rests on the fitted dose curve.
SMILES,Pf growth 48h,NS1 function inh,CHX counter,Shiga toxin inh,SARS PLP yeast,Pf growth 96h
Cc1ccnc(Nc2nc3ccccc3o2)n1,-17%,7%,6,0,-11%,u
O=C(Nc1nccs1)c1cccc(NC(=O)c2ccco2)c1,10%,3%[9.22 µM],8,6,1%,3%
CC1(C)CC(=O)c2sc(NC(=O)c3ccc4ncsc4c3)nc2C1,42%,0%,24*,62*,-6%,44%
COc1ccc(-n2nc(C(=O)NCC(=O)NCCCN3CCN(C)CC3)c3ccccc3c2=O)cc1,4%,-8%,-8,-12,2%,u
CN(C)S(=O)(=O)c1cc(NC(=O)CN2CCN(c3ccccc3F)CC2)ccc1Cl,-14%,x,-3,-6,1%,u
NC(=O)c1ccccc1N/C=C/C(=O)c1ccc(F)cc1,261%,-146%,56*,98*,-36%,410%
COc1ccc(S(=O)(=O)NCc2ccco2)cc1NC(=O)c1ccccc1,-7%,13%,47*,65*,4%,-16%
c1ccc(N2CCOCCOCCOCCOCCOCC2)cc1,-1%,-3%,-3,-16,1%,6%
Cc1cccn2c(=O)nc(SCC(=O)Nc3ccc4c(c3)OCO4)nc12,u,x,x,x,4%,31%
O=C(Nc1ccc(CN2CCCCC2)cc1)c1sc2ccccc2c1Cl,62%,-74%,23*,37,-5%,u
O=C(Nc1ccc(Cl)cc1C(F)(F)F)c1ccccc1Cl,17%,-5%,13*,38,18%,u
Cc1cccc(OCc2n[nH]c(=S)n2Cc2ccccc2)c1,9%,6%,9,1,0%,30%
O=C(Nc1cccc(C(=O)Nc2ccc(Br)cc2)c1)c1ccccc1,11%,-1%,16*,25,-2%,40%
CN1c2ccc([N+](=O)[O-])cc2CC2(C(=O)NC(=O)N(c3ccccc3)C2=O)C1c1ccccc1 (configuration not stated),3.3µM*,24%,-5,-5,3%,2.9µM*
COc1ccc2c(C)cc(SCC(=O)Nc3nsc(-c4ccc(C)cc4)n3)nc2c1,41%,-20%,-3,-16,7%,88%
CNc1nnc(SCC(=O)N2c3ccccc3NC(=O)CC2C)s1 (configuration not stated),37%,x,x,x,7%,u
O=C(CSc1nnc(NC(=O)C2CC2)s1)Nc1ccccc1C(F)(F)F,-3%,2%,-8,4,0%,176%
CC(C)[C@H](NC(=O)c1ccco1)C(=O)OCC(=O)N1CC(=O)Nc2ccccc21,23%,x,-1,20,-5%,2%
CCCCCCCNC(=O)C1(CC2CC(c3ccc(Cl)cc3)=NO2)CCN(C(=O)OC(C)(C)C)CC1 (configuration not stated),u,u,-1,14,-2%,5.2µM*
CN(Cc1ccccc1)S(=O)(=O)c1ccc(S(=O)(=O)N(Cc2ccc(F)cc2)C2CCCC2)cc1,u,8%,8,5,5%,x
O=C(Nc1ccccc1)c1cnc2ccccc2n1,203%,2%,40*,60*,-1%,135%
CC(=O)N1CCN(c2ccc(NC(=O)c3cccc(C)c3)cc2)CC1,70%,9%,13*,x,4%,u
COc1ccccc1C(=O)NC(CCSC)C(=O)NNC(=O)c1ccccc1O (configuration not stated),u,x,x,x,-8%,-9%
CC1C(=NO)C(C)C(c2ccc(N(C)C)cc2)NC1c1ccc(N(C)C)cc1 (configuration not stated),u,-8%,-1,-6,-1%,1.9µM*
Cc1ccc(SC[C@H](Cc2ccccc2)N2CCN(CCc3ccccc3)CCC2=O)cc1,u,0%,-2,13,0%,u
CCN(CC)CCCNc1nc2ccccc2c2nc(-c3ccncc3)nn12,6.6µM*,2%,-3,-6,1%,4.1µM*
CC1CCCC(C)N1C(=O)CSc1nc(N)cc(N)n1 (configuration not stated),24%,8%,-3,-4,0%,22%
Cc1ccc(S(=O)(=O)N(CC(=O)NCCC2=CCCCC2)Cc2ccccc2F)cc1,u,-38%,14,-5,-18%,12µM*
COc1ccc(CCNC(=O)/C=C/c2ccc(S(=O)(=O)N3CCOCC3)cc2)cc1,-17%,x,x,x,-2%,u
